Measured values published in PubChem BioAssay AID488977 (Johns Hopkins Ion Channel Center, 2010).
Hit rate of the full screen: of about 310,000 compounds, about 1,500 (0.48%) were called active.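 How the source made its calls: active means initial fluorescence not abnormally high and integrated response B-score, plate-corrected, over 3 SD above library mean; inactive means the rest.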 Many of the other results were omitted from the sample, so actives are more common in it than they were. Some structures have more than one record in an assay (separate samples or runs), and their calls can disagree.

What follows are molecules tested against High affinity choline transporter 1 (Homo sapiens) (UniProt Q9GZV3) (assay: allosteric activators of human choline transporter – cell-based, membrane potential dye, choline EC20, primary screen (AID 488977)). Details: CHT-expressing cells, at 10 µM, LV-AA mutant CHT in HEK293 cells; stronger effect = higher value.
High affinity choline transporter 1 (Homo sapiens), sequence (Q9GZV3 whole entry, looked up): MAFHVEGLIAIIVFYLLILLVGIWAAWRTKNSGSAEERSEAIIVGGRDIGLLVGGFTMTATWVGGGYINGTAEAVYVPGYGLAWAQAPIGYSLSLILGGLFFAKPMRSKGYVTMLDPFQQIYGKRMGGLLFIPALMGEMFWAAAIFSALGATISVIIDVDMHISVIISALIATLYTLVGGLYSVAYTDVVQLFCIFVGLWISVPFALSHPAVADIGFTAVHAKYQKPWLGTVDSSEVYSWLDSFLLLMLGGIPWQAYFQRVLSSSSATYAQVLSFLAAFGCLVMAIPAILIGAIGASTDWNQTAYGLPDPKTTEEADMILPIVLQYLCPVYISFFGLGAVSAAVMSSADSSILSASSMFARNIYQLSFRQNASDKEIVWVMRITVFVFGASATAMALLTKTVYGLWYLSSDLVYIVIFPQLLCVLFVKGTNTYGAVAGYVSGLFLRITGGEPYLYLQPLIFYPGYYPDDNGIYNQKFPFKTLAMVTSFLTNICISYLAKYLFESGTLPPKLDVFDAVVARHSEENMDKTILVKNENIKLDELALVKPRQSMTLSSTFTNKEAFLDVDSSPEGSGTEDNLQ

SMILES	B-score	outcome
Fc1ccccc1COc1cccc2cccnc12	inactive	–
Clc1c(OCCCn2ccnc2)ccc2ccccc12	inactive	–
Cc1cc(C)c(S(=O)(=O)n2cc(C(C)C(N)C(=O)O)c3ccccc32)c(C)c1 (stereo unspecified)	inactive	–
O=C1c2ccccc2S(=O)(=O)N1CC(O)Cn1c2ccccc2c2ccccc21 (stereo unspecified)	inactive	–
CCCCCCCCCCOC(=O)Cn1c(COc2ccc(C)cc2)[n+](C)c2ccccc21	9.75 (active)	–
CC1CCc2[nH]c3ccc(C(=O)N(C)CC(=O)Nc4cccc(F)c4)cc3c2C1 (stereo unspecified)	inactive	–
Cc1ccc(Oc2nc(-c3ccccn3)nc3ccccc23)cc1	inactive	–
COc1ccc(NC(=O)CCC(=O)N2CCN(S(=O)(=O)c3ccc(C)cc3)CC2)c(OC)c1	inactive	–
O=C(C[n+]1cc(-c2ccc(Cl)c(Cl)c2)n2c1CCC2)c1cccs1	inactive	–
Cc1c(CCOC(=O)c2cc([N+](=O)[O-])ccc2Cl)sc[n+]1CCCCS(=O)(=O)[O-]	inactive	–
COc1ccc(Cn2c(-c3ccc(Cl)cc3)c[n+]3ccccc23)cc1	7.07 (active)	–
O=C(Nc1ccc(Cl)cn1)c1cnn2cccnc12	inactive	–
O=C(Nc1ccc(S(=O)(=O)N2CCCCC2)cc1)C1CCN(C(=O)c2ccc(F)cc2)CC1	inactive	–
COc1cc(OC)c(NC(=O)c2ccc(Br)o2)cc1Cl	inactive	–
CN(C)C1=NC[C@H](Cc2ccccc2)N1CCc1ccc(F)cc1	inactive	–
O=C(COC(=O)Cc1c[nH]c2ccccc12)NCCc1ccccc1	inactive	–
CCCCCCCCn1c2c(c(=N)c3c1CCC3)CCCC2	12.2 (active)	–
CCn1c(/C=C/Nc2ccccc2)[n+](CC)c2ccc(C(=O)OCC(F)(F)F)cc21	7.01 (active)	–
C#CCOCCOCCOCCNc1nc(N2CCN(C(=O)CCCCCCCCCCNC(=O)[C@H](CCCCN)n3cc(C)nn3)CC2)nc(N2CCN(C(=O)CCCCCCCCCCNC(=O)[C@H](CO)n3cc(CCCSC)nn3)CC2)n1	7.24 (active)	–
O=Cc1ccc(OCc2cn3ccccc3n2)cc1	7.07 (active)	–
O=C(CSc1nnc(-c2ccccc2)o1)N1CCOCC1	inactive	–
Cc1cc(NC(=O)Nc2ccccc2)n(-c2ccccc2)n1	inactive	–
CCOC(=O)c1cc2ccccc2n1CC(=O)c1ccccc1	inactive	–

SMILES	B-score	outcome
O=C(Nc1ncccc1O)c1ccc(S(=O)(=O)N2CCCCCC2)cc1	inactive	–
CCCCN(C1CCS(=O)(=O)C1)S(=O)(=O)c1ccc(C(C)C)cc1 (stereo unspecified)	inactive	–
CCOCCCNc1nc(-c2ccccc2)nc2ccccc12	inactive	–
N=c1c2c3c(sc2ncn1CCCN1CCOCC1)CCCCC3	6.58 (active)	–
Cc1ccc(-c2c[n+](CC(=O)Nc3ccccc3)c3n2CCC3)cc1	inactive	–
Cc1ccc(N2CC(C(=O)N3CCC4(CC3)CC(=O)c3ccccc3O4)CC2=O)cc1C (stereo unspecified)	inactive	–
O=C(Cc1ccc(S(=O)(=O)N2CCOCC2)s1)N1CCN(c2ccc(C(F)(F)F)cc2[N+](=O)[O-])CC1	inactive	–
CCN1/C(=C/C(=S)Nc2ccccc2)Sc2ccccc21	inactive	–
O=[N+]([O-])c1ncc(Br)cc1Nc1ccccc1	inactive	–
CCN1C(=S)N[C@@H](CCc2ccccc2)[C@H](C(=O)OC)[C@H]1C	inactive	–
CC(OC(=O)C1CC(=O)N(Cc2ccccc2)C1)C(=O)Nc1ccccc1[N+](=O)[O-] (stereo unspecified)	inactive	–
Cc1ccc(S(=O)(=O)N2CCC(C(=O)NCCC3=CCCCC3)CC2)cc1C	inactive	–
CC(C)c1nc2sc3c(c2c(=O)n1N)CC(C)(C)OC3	inactive	–
CCN(CC)c1ccc(S(=O)(=O)N2CCCCC2)cc1NC(=O)C1=COCCO1	inactive	–
COc1ccc(CCNc2cc(N3CCN(C(=O)c4ccccc4OC)CC3)ccc2[N+](=O)[O-])cc1OC	inactive	–
CCn1cc(C(=O)NCCO)c(=O)c2cc(F)c(N3CCN(C)CC3)cc21	inactive	–
Nc1nonc1-n1nnc(C(=O)N/N=C/c2ccccc2O)c1CN1CCCC1	inactive	–
CCOC(=O)N1CCN(C(=O)c2ccc(S(=O)(=O)Nc3cccc(C(F)(F)F)c3)cc2)CC1	inactive	–
CCCCn1c(N)c(N(CC(C)C)C(=O)c2ccc(-n3c(C)ccc3C)cc2)c(=O)[nH]c1=O	inactive	–
COc1cc2c(cc1OC)C(C(C)C)=NC(C)(C)C2	inactive	–
COc1cc2nc(N3CCN(C(=O)[C@@H]4CCCO4)CC3)nc(N)c2cc1OC	8.15 (active)	–
CC(C)(C)Nc1nc(-c2ccccn2)nc2ccccc12	6.37 (active)	–
Cc1cccc(N2CCN(c3ccc(C(N)=O)cc3[N+](=O)[O-])CC2)c1C	inactive	–

SMILES	B-score	outcome
C#CCOCCOCCOCCNc1nc(N2CCN(C(=O)CCCCCCCCCCNC(=O)[C@H]([C@@H](C)CC)n3cc(CCCCN=C(N)N)nn3)CC2)nc(N2CCN(C(=O)CCCCCCCCCCNC(=O)[C@H](CO)n3cc(CCCSC)nn3)CC2)n1	inactive	–
Cc1ccc(S(=O)(=O)N2CCN(C(=O)Cc3sc(C)nc3-c3ccc(F)cc3)CC2)c(C)c1	inactive	–
COc1cc(/C=N/NC(=O)c2cc(-c3ccccc3C)nc3ccccc23)cc(OC)c1O	inactive	–
O=C(Nc1ncccc1O)c1ccc(C(=O)c2ccccc2)cc1	inactive	–
CC(=O)Oc1ccc(-c2nc3c(C)cccc3c(=O)o2)cc1	inactive	–
Cc1onc(-c2ccccc2Cl)c1C(=O)OCc1nnc(-c2ccccc2)o1	inactive	–
CCOC(=O)CN(C)S(=O)(=O)c1ccc(-c2cc(C(=O)OC)sc2C(F)(F)F)cc1	inactive	–
Cc1ccc(-n2c(C)cc(/C=N\NC(=O)CC(=O)NC(C)C)c2C)cc1	11.1 (active)	–
c1ccc(Nc2nc(N3CCOCC3)c3ccccc3n2)cc1	inactive	–
O=C(N/N=C/c1cc(Br)c(O)c([N+](=O)[O-])c1)C(O)(c1ccccc1)c1ccccc1	inactive	–
Nc1nc(SCC(=O)NCCN2CCOCC2)nc2sc3c(c12)CCC3	inactive	–
OCc1ccc(-c2ccccc2)c(-c2ccccc2)c1	inactive	–
CC(OC(=O)CCCc1c[nH]c2ccccc12)C(=O)Nc1ccc(S(N)(=O)=O)cc1 (stereo unspecified)	inactive	–
CCS(=O)(=O)c1cc([N+](=O)[O-])c(Sc2ccccc2N)s1	inactive	–
CCN1C(=NCCc2cccnc2)N[C@@H](c2ccccc2)[C@H](C(=O)OC)[C@H]1C	6.5 (active)	–
Cc1cccc(N(Cc2ccccc2)C(=O)c2ccccc2F)c1	inactive	–
Cc1nc2ccccc2c(=O)n1CCCn1ccnc1	8.67 (active)	–
CCN(CC)C(=O)N(CC)Cc1ccccc1	inactive	–
Cc1cc(NC(=O)c2cnn3cccnc23)n(-c2ccccc2)n1	6.76 (active)	–
O=C(Nc1ccc(C(=O)N2CCOCC2)cc1)Nc1cccc(C(F)(F)F)c1	inactive	–
C=CCNc1nnc(C)c2ccccc12	7.04 (active)	–
COc1nc(N=C(N)N)nc2c(C)cccc12	8.19 (active)	–
Cc1cc(=O)oc2c(C)c(OC(C)C(=O)NC3CCN(Cc4ccccc4)CC3)ccc12 (stereo unspecified)	6.43 (active)	–

SMILES	B-score	outcome
Cc1ccc(C(=O)C[n+]2cc(-c3ccccc3)n3c2CCCCC3)cc1	7.44 (active)	inactive
Cc1c(NC(=O)C(C)OC(=O)c2c3c(nc4ccccc24)CCC(C)C3)c(=O)n(-c2ccccc2)n1C (stereo unspecified)	inactive	–
O=C(Nc1ccccc1N1CCN(c2ccccc2)CC1)c1cccc(F)c1	7.46 (active)	–
COc1ccccc1C1C2=C(COC2=O)Nc2cc3c(cc21)OCO3 (stereo unspecified)	inactive	–
CCCCn1c(N)c(N(CCC(C)C)C(=O)c2ccc([N+](=O)[O-])o2)c(=O)[nH]c1=O	inactive	–
CC(=O)Nc1ccc(C(=O)Nc2cccc(S(=O)(=O)NC3=NCCC3)c2)cc1	inactive	–
O=C(NCCc1ccco1)C(=O)NCCC1CCCCN1S(=O)(=O)c1ccccc1 (stereo unspecified)	inactive	–
Cc1c(OC(C)C(=O)NCC2CCC(C(=O)O)CC2)ccc2c1oc(=O)c1ccccc12 (stereo unspecified)	inactive	–
CCOC(=O)c1c(C)oc2cc(Sc3ccccc3)c(O)c(O)c12	inactive	–
COc1ccc(C(=O)NCC(c2ccco2)N2CCc3ccccc32)cc1OC (stereo unspecified)	inactive	–
COc1ccc(C2CC(c3ccc([N+](=O)[O-])cc3)=NN2C(C)=O)cc1 (stereo unspecified)	inactive	–
CCN1CCN(c2ccc([N+](=O)[O-])cc2C(=O)c2ccc(Cl)cc2)CC1	8.73 (active)	–
CCOC(=O)C1CCN(c2ccc(C(=O)O)cc2[N+](=O)[O-])CC1	inactive	–
Cc1cc(/C=N/NC(=O)CC2(C)OCCO2)c(C)n1-c1ccc(Cl)c(Cl)c1	inactive	–
O=C(NCCCc1ccccc1)C(=O)NCC1OCCN1S(=O)(=O)c1ccccc1 (stereo unspecified)	inactive	–
CCCCCCCNC(=O)C1(CC2CC(c3cccc(Br)c3)=NO2)CCN(C(=O)c2cc(OCC)c(OCC)c(OCC)c2)CC1 (stereo unspecified)	inactive	–
CC(Sc1nc2ccccc2c(=O)n1Cc1ccco1)C(=O)c1ccccc1 (stereo unspecified)	7.82 (active)	–
COc1cccc(CNC(=O)C(=O)NCCC2CCCCN2S(=O)(=O)c2ccc(C)cc2)c1 (stereo unspecified)	inactive	–
O=C(CSC1=NS(=O)(=O)c2cc(F)ccc2N1)Nc1ccccc1F	inactive	–
CCN1C(=NCCc2cccnc2)N[C@@H](c2ccccc2)C(C(=O)OC)=C1C	inactive	–
O=C(c1ccccc1F)N(Cc1ccccc1)Cc1ccccc1	6.51 (active)	–
COc1ccc(C2CC(=O)Nc3cc(C)c(C)cc32)c(OC)c1OC (stereo unspecified)	inactive	–
Cc1cc(C)cc(NC(=O)COc2coc(CN3CCN(c4ccccc4)CC3)cc2=O)c1	inactive	–

SMILES	B-score	outcome
CCCCn1c(N)c(N(CC(C)C)C(=O)c2ccc(Br)o2)c(=O)[nH]c1=O	inactive	–
Cn1c(=O)n(C)c2cc(C(=O)Nc3ccc(Br)cc3)ccc21	inactive	–
Cc1cc(Br)ccc1NC(=O)CN(C)C(=O)CN1C(=O)NC2(CCCC2)C1=O	inactive	–
CCCCCCCCCCOC(=O)Cn1c(COc2cccc(OC)c2)[n+](C)c2ccccc21	10.7 (active)	–
O=S(=O)(NCCCc1ccccc1)c1ccc(Br)cc1	inactive	–
O=C(NCCC1CCCCN1S(=O)(=O)c1ccc(Cl)cc1)C(=O)NCc1ccco1 (stereo unspecified)	inactive	–
O=C(NCCC1=CCCCC1)C1CCN(Cc2cnn(-c3ccccc3)c2-n2cccc2)CC1	6.26 (active)	–
Cc1ccc(C(=O)NC2CCCC(C)C2C)cc1S(=O)(=O)N1CCCCC1 (stereo unspecified)	inactive	–
CN(Cc1ccccc1F)C(=O)C(Cc1ccccc1)NC(=O)c1ccccc1 (stereo unspecified)	inactive	–
CCN1C(=O)[C@H]2[C@@H](c3ccc(SC4CCCCC4)c(OC)c3)N[C@@](Cc3ccccc3)(C(=O)OC)[C@H]2C1=O	inactive	–
O=C(O)c1ccc2c(=O)n3c(nc2c1)/C(=C/c1ccc(Cl)c([N+](=O)[O-])c1)CC3	inactive	–
Cc1ccc2nc(NC(=O)CSc3nc(=O)n(CCCN(C)C)c4c3CCC4)sc2c1	inactive	–
O=C(c1cc(Cl)cc(Cl)c1)N1CCC(=O)N(C(COCc2ccccc2)Cc2ccccc2)CC1 (stereo unspecified)	inactive	–
NC(N)=Nc1nc(-c2ccccc2)c2cc(Cl)ccc2n1	inactive	–
Cc1noc(C)c1CSCC(=O)Nc1ccc(Br)cc1Cl	inactive	–
COc1ccc(S(=O)(=O)N2CCCCC2)cc1NC(=O)C1CC(=O)N(c2ccc3c(c2)OCCO3)C1 (stereo unspecified)	inactive	–
O=C1c2ccccc2C(=O)c2c1cccc2N1CCN(C/C=C/c2ccccc2)CC1	inactive	–
COc1ccc2sc(N(CCCN(C)C)C(=O)c3ccc(S(=O)(=O)N(C)C4CCCCC4)cc3)nc2c1	inactive	–
COC(=O)c1cc2nc(-c3ccccc3)cc(C(F)(F)F)n2n1	inactive	–
Cn1cc[n+](C)c1COc1ccc(C=O)cc1	inactive	–
O=S(=O)(O)Oc1c[nH]c2ccccc12	inactive	–
N=c1c2c3c(sc2ncn1N)CCCCC3	inactive	–
CCN1C(=O)[C@@H]2[C@@H](c3ccc(-c4ccc(OC)cc4)c(OC)c3)N3CCC[C@@]3(C(=O)OC)[C@@H]2C1=O	inactive	–
